# Several values for one entry are separate records, joined by “and”; a condition that tells them apart may be missing. Equal entries are not always repeated. Where a structure was tested more than once in an assay, its records may differ in their call. Activity calls are given as the source filed them.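 The calls were made as follows, unless noted: active = compounds whose cell count with miR-34 switched on is under 0.7 times the count with it off; inactive = the rest.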
# Key:
# [1] = sensitizers of A549 cells to miR-34 induction, primary screen, imaging, A549 dox-inducible miR-34, nuclei and caspase counts (AID 1347080); details: A549 miR-34 inducible, Hoechst nuclei count, 48 h
# [2] = survival rescue of mitochondrial mutant cells in low glucose, primary screen, MELAS cybrids, Rieske KO mouse fibroblasts, CellTiter-Glo (AID 1508586;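 active = mean z-score across replicates of 1.96 or higher in either the MELAS or the Rieske mutant cell line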;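 also: z relative to plate mean and SD of compound and empty wells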)
# [3] = stronger effect = lower value, cell number ratio, induced over uninduced
# [4] = measured here: relative caspase fold change +Dox/-Dox
# [5] = measured here: total cells with miR-34 induction, stronger effect = lower value
# [6] = measured here: total cells without miR-34 induction
# [7] = MELAS cybrid survival, CellTiter-Glo 48 h, stronger effect = higher value
# [8] = Rieske KO mouse fibroblast survival, CellTiter-Glo 72 h
# Also: test concentration not given here.
SMILES,"fold change [1, 3]","fold change [1, 4]","cell count [1, 5]","cell count [1, 6]","z-score [2, 7]","z-score [2, 8]"
CCCCC(F)(F)C(=O)CCC1C(O)CC(=O)C1CCCCCCC(=O)O (centres undefined),0.926 (inactive),0.726,8100,8740,0.0399 (inactive),-0.0235
CCc1cccc2c3c([nH]c12)[C@](CC)(CC(=O)O)OCC3,0.926 (inactive),0.786,7980,8620,-0.475 (inactive),-0.00521
CNc1nc(Nc2cn(C(C)(C)C#N)nc2C)ncc1C(F)(F)F,0.858 (inactive),0.457,7920,9230,-0.302 (inactive),0.79
O=C(O)c1ccc(C=C2SC(=S)N(c3cccc(C(F)(F)F)c3)C2=O)cc1,0.824 (inactive),0.518,6780,8220,-0.207 (inactive),-3.49
CC(=O)C1CC[C@H]2[C@@H]3CCC4=CC(=O)CC[C@]4(C)[C@@H]3CC[C@]12C (some centres undefined),0.844 (inactive),1.47,7050,8360,-0.493 (inactive),-0.487
CCOc1cc2ncc(C#N)c(Nc3ccc(F)c(Cl)c3)c2cc1NC(=O)C=CCN(C)C,0.915 (inactive),1.02,681,744,1.18 (inactive),0.656
CCOC1OC(=O)CC1NC(=O)C1CCCN1C(=O)C(NC(=O)c1ccc(N)c(Cl)c1)C(C)(C)C (centres undefined),0.983 (inactive),0.559,8140,8280,-0.153 (inactive),0.0351
CCCCCOC(=O)Nc1nc(=O)n(C2OC(C)C(O)C2O)cc1F (centres undefined),0.881 (inactive),1.03,6790,7710,-0.294 (inactive),0.792
OCC1OC(OCCc2ccc(O)cc2)C(O)C(O)C1O (centres undefined),0.962 (inactive),0.762,10000,10400,-0.35 (inactive),0.467
CCCC(=O)Nc1cccc(NC(=O)c2ccccc2Br)c1,0.957 (inactive),0.928,7570,7910,-0.112 (inactive),-0.0371
CC(C)CCNC(=O)C(CC(C)C)NC(=O)C1OC1C(=O)O (centres undefined),0.919 (inactive),0.36,8670,9430,-0.356 (inactive),0.0853
COc1cc(CCC(C)=O)ccc1O,0.964 (inactive),0.351,7540,7830,-0.174 (inactive),-0.0455
COC(=O)NC(C(=O)N1CCCC1c1ncc(-c2ccc(-c3ccc(-c4cnc(C5CCCN5C(=O)C(NC(=O)OC)C(C)C)[nH]4)cc3)cc2)[nH]1)C(C)C (centres undefined),0.912 (inactive),0.711,6220,6830,1.19 (inactive),0.581
CC(C)NCC(C(=O)N1CCN(c2ncnc3c2C(C)CC3O)CC1)c1ccc(Cl)cc1 (centres undefined),1.1 (inactive),0.724,7580,6900,-0.408 (inactive),0.0437
NC(N)=NN=Cc1c(Cl)cccc1Cl,0.921 (inactive),0.613,8130,8830,-0.139 (inactive),-0.245
CC1CC[C@]2(C(=O)O)CC[C@]3(C)C(=CC[C@H]4[C@@]5(C)CC(O)C(O)[C@@](C)(CO)[C@@H]5CC[C@]43C)[C@H]2C1C (some centres undefined),0.88 (inactive),0.855,8330,9460,-0.312 (inactive),0.68
CCC1OC(=O)C(C)C(OC2C[C@@](C)(OC)C(O)C(C)O2)C(C)C(OC2OC(C)CC(N(C)C)C2O)[C@](C)(O)CC(C)C(=NOCOCCOC)C(C)C(O)[C@]1(C)O (some centres undefined),0.909 (inactive),0.933,9240,10200,-0.34 (inactive),0.815
CC(=O)OCC(=O)[C@]12OC(C)(C)OC1C[C@H]1[C@@H]3CC(F)C4=CC(=O)C=C[C@]4(C)[C@]3(F)C(O)C[C@@]12C (some centres undefined),0.819 (inactive),1.14,5400,6590,-0.325 (inactive),-0.647
C[C@@]12CCC3=C4CCC(=O)C=C4CC[C@H]3[C@@H]1CC[C@@]2(O)CC#N,0.908 (inactive),0.868,7270,8010,-0.385 (inactive),0.301
CC1O[C@@H](OC2C(Oc3cc(O)c(C(=O)CCc4ccc(O)cc4)c(O)c3)OC(CO)C(O)C2O)C(O)C(O)C1O (some centres undefined),0.973 (inactive),0.587,8080,8300,-0.155 (inactive),-0.191
Cc1cccc(C)c1OCC(=O)NC(Cc1ccccc1)C(O)CC(Cc1ccccc1)NC(=O)C(C(C)C)N1CCCNC1=O (centres undefined),1 (inactive),0.797,6290,6270,-0.513 (inactive),0.0231
COc1cccc2c1C(=O)c1c(O)c3c(c(O)c1C2=O)C[C@@](O)(C(=O)CO)CC3O[C@H]1CC(N)C(O)C(C)O1 (some centres undefined),0.879 (inactive) and 1.08 (inactive),1.03 and 0.95,1470 and 1780,1680 and 1650,5.38 (active) and -0.136 (inactive),4.45 and -2.31

SMILES,"fold change [1, 3]","fold change [1, 4]","cell count [1, 5]","cell count [1, 6]","z-score [2, 7]","z-score [2, 8]"
C=C1CCC(O)CC1=CC=C1CCC[C@]2(C)C(C(C)CCCC(C)C)CC[C@@H]12 (some centres undefined),0.915 (inactive),0.845,8000,8740,-0.279 (inactive),-0.0631
COc1ccc(NS(=O)(=O)c2sc3ccc(Cl)cc3c2C)cc1N1CCNCC1,0.966 (inactive),0.423,7390,7650,-0.345 (inactive),-0.0807
COc1c(O)cc2c(c1O)[C@@H]1OC(CO)C(O)C(O)[C@H]1OC2=O (some centres undefined),0.888 (inactive),1.9,8260,9300,-0.313 (inactive),0.533
CC(C)(F)CC(NC(c1ccc(-c2ccc(S(C)(=O)=O)cc2)cc1)C(F)(F)F)C(=O)NC1(C#N)CC1 (centres undefined),0.826 (inactive),0.999,7020,8500,-0.379 (inactive),-0.123
Cc1cc2c(F)c(Oc3ncnn4cc(OCC(C)O)c(C)c34)ccc2[nH]1 (centres undefined),1.07 (inactive),0.907,4250,3990,-0.638 (inactive),0.759
CC(=O)O[C@]1(C(C)=O)CC[C@H]2[C@@H]3C[C@H](C)C4=CC(=O)C=C[C@]4(C)[C@@]3(F)[C@H](O)C[C@@]21C,0.862 (inactive),1.9,5370,6240,-0.0969 (inactive),-0.184
CCC1C(=O)N(C)c2cnc(Nc3ccc(C(=O)NC4CCC(N5CCN(CC6CC6)CC5)CC4)cc3OC)nc2N1C(C)C (centres undefined),1.2 (inactive),0.875,1460,1210,6.19 (active),-4.08
Cc1ccc(C(=O)N(CCCN)C(c2nc3cc(Cl)ccc3c(=O)n2Cc2ccccc2)C(C)C)cc1 (centres undefined),0.993 (inactive),0.877,1340,1350,0.859 (inactive),-0.608
CCOC(=O)C(CCc1ccccc1)NC(C)C(=O)N1CCCC1C(=O)O (centres undefined),0.954 (inactive),0.968,7520,7880,-0.0746 (inactive),-0.409
S=C=Nc1cccc(NC(=S)NCCCCNC(=S)Nc2cccc(N=C=S)c2)c1,0.972 (inactive),0.614,7440,7650,-0.615 (inactive),0.0526
NC(=O)c1cnc(NC2CCCCC2N)nc1Nc1cccc(-n2nccn2)c1 (centres undefined),0.82 (inactive),0.778,1580,1920,-0.344 (inactive),-1.57
COC1=C2CC(C)CC(OC)C(O)C(C)C=C(C)C(OC(N)=O)C(OC)C=CC=C(C)C(=O)NC(=CC1=O)C2=O (centres undefined),0.91 (inactive),1.01,3230,3550,2.85 (active),-2.42
COc1cccc2c1C(=O)c1c(O)c3c(c(O)c1C2=O)C[C@@](O)(C(C)=O)CC3O[C@H]1CC(N)C(O)C(C)O1 (some centres undefined),0.959 (inactive),0.948,2300,2390,2.59 (active),-0.443
CCCSc1nc(NC2CC2c2ccc(F)c(F)c2)c2nnn(C3CC(OCCO)C(O)C3O)c2n1 (centres undefined),0.894 (inactive),0.998,6430,7190,-0.266 (inactive),-0.123
CCC(C)C(=O)OC1CC(O)C=C2C=CC(C)C(CCC(O)CC(O)CC(=O)O)[C@H]21 (some centres undefined),0.937 (inactive),0.958,7720,8230,0.0242 (inactive),-0.0533
FC(F)(F)c1ccc(C=Cc2nc(COc3ccc(CCCCn4ccnn4)cc3)co2)cc1,0.766 (inactive),1.23,4190,5470,-0.189 (inactive),-0.508
CNC(C)C(=O)NC(C(=O)N1CCCC1C(=O)Nc1snnc1-c1ccccc1)C1CCCCC1 (centres undefined),0.982 (inactive),0.55,8360,8510,-0.276 (inactive),-0.145
CCn1c(N)c(C(=O)NC)c(=O)c2ccc(C#C[C@@](C)(O)COC)nc21,0.913 (inactive),0.578,6630,7260,-0.356 (inactive),-0.157
COC1C=CO[C@@]2(C)Oc3c(C)c(O)c4c(O)c(c(C=NN5CCN(C)CC5)c(O)c4c3C2=O)NC(=O)C(C)=CC=CC(C)C(O)C(C)C(O)C(C)C(OC(C)=O)C1C (some centres undefined),0.973 (inactive),0.46,7970,8200,-0.298 (inactive),0.515
OCCOc1ccc(C(=C(CCCl)c2ccccc2)c2ccccc2)cc1,0.979 (inactive),0.793,9190,9380,-0.333 (inactive),-0.092
Cc1cn(C2CC(O)C(CO)O2)c(=O)[nH]c1=O (centres undefined),0.853 (inactive),1.28,7950,9310,-0.34 (inactive),0.719
CC1OC(OCC2OC(Oc3c(-c4ccc(OCCO)c(OCCO)c4)oc4cc(OCCO)cc(O)c4c3=O)C(O)C(O)C2O)C(O)C(O)C1O (centres undefined),0.984 (inactive),0.465,7700,7830,-0.513 (inactive),-0.15

# Reference: PubChem BioAssay
